± gives the standard deviation of the averaged measurements.

Consider ten compounds from the supplement of paper PMC6279402.

The subject of the assay is A549. Briefly: relative viability (normalised to negative control = 1, bortezomib = 0) (fraction); higher = less cytotoxic. The conditions noted are these: inflammatory serum-free RHB-A with cytokines + LPS, 5 d + 24 h CellTiter-Blue. The procedure: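 A549 KRAS-mutant NSCLC cells, pre-treated 5 µM GSK126 or vehicle (DMSO), were seeded at 250 cells/well in 384-well plates in serum-free RHB-A medium with inflammatory cytokines/LPS and treated with Selleck kinase inhibitor and NCI oncology compounds at 30 or 300 nM in triplicate, refreshed at 48 h. Viability was read by CellTiter-Blue after 5 d plus 24 h and normalised per plate with cellHTS2 (mean of bortezomib positive control = 0, mean of negative control = 1).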
Background: Alamar Blue is a resazurin reagent that responds to reducing activity.

The mark [1] stands for this setting: compound 30 nM, GSK126 pretreatment: 5 uM GSK126.
[2] abbreviates: compound 30 nM, GSK126 pretreatment: none (vehicle).
Setting [3] is: compound 300 nM, GSK126 pretreatment: 5 uM GSK126.
Setting [4] is: compound 300 nM, GSK126 pretreatment: none (vehicle).

Turning to `CC[C@H](CO)Nc1nc(NCc2ccccc2)c2ncn(C(C)C)c2n1` [ROSCOVITINE; Roscovitine(CYC202); Roscovitine], the relative viability under setting [1] was determined as 0.929 ± 0.16, the relative viability under setting [2] was 0.873 ± 0.12, the relative viability under setting [3] came to 0.963 ± 0.063 and the relative viability under setting [4] turned out to be 0.902 ± 0.088.

Regarding `COc1ncc(-c2ccc3nccc(-c4ccnnc4)c3c2)cc1NS(=O)(=O)c1ccc(F)cc1F`, the relative viability was 0.0446 ± 0.01 under setting [1], 0.0459 ± 0.0045 under setting [2], 0.00279 ± 0.0028 under setting [3] and 0.00434 ± 0.0032 under setting [4].

On to `Cc1ncc(-c2ccnc(Nc3ccc(S(C)(=O)=O)cc3)n2)n1C(C)C`, for which the relative viability under setting [1] was found to be 0.867 ± 0.072, the relative viability under setting [2] is 0.854 ± 0.011, the relative viability under setting [3] amounted to 0.675 ± 0.062 and the relative viability under setting [4] was found to be 0.69 ± 0.03.

Consider `CO[C@@H](C(=O)N1Cc2[nH]nc(NC(=O)c3ccc(N4CCN(C)CC4)cc3)c2C1)c1ccccc1`, for which the relative viability by setting is: under setting [1], 0.626 ± 0.07; under setting [2], 0.622 ± 0.05; under setting [3], 0.488 ± 0.032; under setting [4], 0.504 ± 0.058.

For `COc1cc(Nc2ncc3c(n2)-c2ccc(Cl)cc2C(c2c(F)cccc2OC)=NC3)ccc1C(=O)O`, the relative viability turned out to be 0.804 ± 0.087 under setting [1], 0.821 ± 0.044 under setting [2], 0.523 ± 0.11 under setting [3] and 0.381 ± 0.048 under setting [4].

Consider `NC(=O)Nc1cc(-c2cccc(F)c2)sc1C(=O)N[C@H]1CCCNC1`, for which the relative viability is, setting by setting: under setting [1], 0.407 ± 0.061; under setting [2], 0.389 ± 0.034; under setting [3], 0.253 ± 0.082; under setting [4], 0.194 ± 0.021.

As to `CCCCC(=O)OCC(=O)[C@]1(O)Cc2c(O)c3c(c(O)c2[C@@H](O[C@H]2C[C@H](NC(=O)C(F)(F)F)[C@H](O)[C@H](C)O2)C1)C(=O)c1c(OC)cccc1C3=O` [Valrubicin], the relative viability was 0.989 ± 0.055 under setting [1], 1.01 ± 0.042 under setting [2], 0.899 ± 0.027 under setting [3] and 0.879 ± 0.041 under setting [4].

In the case of `CO[C@H]1C[C@@H]2CC[C@@H](C)[C@@](O)(O2)C(=O)C(=O)N2CCCC[C@H]2C(=O)O[C@H]([C@H](C)C[C@@H]2CC[C@@H](O)[C@H](OC)C2)CC(=O)[C@H](C)/C=C(\C)[C@@H](O)[C@@H](OC)C(=O)[C@H](C)C[C@H](C)/C=C/C=C/C=C/1C` [Sirolimus; RAPAMYCIN; Rapamycin(Sirolimus); Rapamycin], the relative viability worked out at 0.576 ± 0.08 under setting [1], 0.588 ± 0.064 under setting [2], 0.552 ± 0.066 under setting [3] and 0.558 ± 0.07 under setting [4].

Take `NC1(c2ccc(-c3nc4ccn5c(=O)[nH]nc5c4cc3-c3ccccc3)cc2)CCC1`: the relative viability is, setting by setting: under setting [1], 0.679 ± 0.074; under setting [2], 0.691 ± 0.063; under setting [3], 0.387 ± 0.011; under setting [4], 0.522 ± 0.067.

Consider `FC(F)c1nc2ccccc2n1-c1nc(N2CCOCC2)nc(N2CCOCC2)n1`, for which the relative viability under setting [1] is 0.684 ± 0.12, the relative viability under setting [2] was 0.738 ± 0.044, the relative viability under setting [3] turned out to be 0.321 ± 0.1 and the relative viability under setting [4] came out at 0.395 ± 0.033.
